Active and inactive are the calls of the source. The calls were made as follows: active = hit-call score of the fitted dose curve at least 0.9, where 1 is the maximum; inactive = score below 0.9.

The assay in a line: ATG_TGFb_CIS: Attagene CIS-FACTORIAL HepG2 Assay for human Transforming Growth Factor (TGF) (AID 2282967). To be noted: HepG2 Attagene CIS TGFb reporter, mRNA transcription; actives raise or lower the signal. On the procedure:
ATG_CIS is a cell-based, multiplexed-readout assay that uses HepG2, a human liver cell line, with measurements taken at 24 hours after chemical dosing in a 24-well plate.ATG_TGFb_CIS is one of 52 assay component(s) measured or calculated from the ATG_CIS assay. It is designed to make measurements of mRNA induction, a form of inducible reporter, as detected with fluorescence intensity signals by Reverse transcription polymerase chain reaction (RT-PCR) and Capillary electrophoresis technology.Data from the assay component ATG_TGFb_CIS was analyzed into 1 assay endpoint. This assay endpoint, ATG_TGFb_CIS, was analyzed with bidirectional fitting relative to DMSO as the negative control and baseline of activity. Using a type of inducible reporter, measures of mRNA for gain or loss-of-signal activity can be used to understand the reporter gene at the transcription factor-level as they relate to the gene TGFB1. Furthermore, this assay endpoint can be referred to as a primary readout, because this assay has produced multiple assay endpoints where this one serves a reporter gene function. To generalize the intended target to other relatable targets, this assay endpoint is annotated to the growth factor intended target family, where the subfamily is transforming growth factor beta.
Human liver HepG2 cells are transiently transfected with multiple reporter transcription units (MRTUs) in 6-well plates using FuGene 6 reagent (Roche; 3 ml FuGene/1 mg DNA). The MRTU constructs are regulated by a cis-regulating element (promoter). […] A major difference between the CIS and TRANS system is that in CIS activities of endogenous TFs are measured, whereas the TRANS assay evaluates changes in activities of exogenous, chimeric NR-Gal4 proteins. […] At the end of 24 hour incubation, total RNA was isolated using TriZol reagent (Invitrogen). The isolated RNA is then reverse-transcribed using oligo(dT) primer and Mo-MLV reverse transcriptase (Invitrogen) with DNAse I (Ambion) treatment for 30 min. The one-tenth of the produced cDNA was amplified by PCR using Taq DNA polymerase (Invitrogen) and two reporter sequence-specific primers. The PCR products were fluorescently labeled by primer extension with 6-arboxyfluorescein (6-FAM) 5'-labeled reporter sequence-specific primer (2 min at 95 C, 20 s at 68 C and 10 min at 72 C) and these products were digested with 5U of HpaI (New England Biolabs) for 2h at 37 C. The fragments were purified using Qiaquick PCR columns (Qiagen), analyzed on an ABI 3130xL genetic analyzer (Applied Biosystems) with peak positions identified by using a set of X-rhodamine (ROX)-labeled MapMarker1000 molecular weight standards (BioVentures). The raw capillary electrophoresis data was processed using Attagraph software (Attagene).
On to `Cc1c[nH]c(=O)[nH]c1=O`, for which the result was inactive.

Turning to `CC(C)=CCl`, the call was inactive.

`CCC(C)c1ccccc1` (stereo not given): the result was inactive.

On to `Cc1c(C(=O)c2c[nH]n(C)c2=O)ccc(S(C)(=O)=O)c1C1=NOCC1`, for which the result was inactive.

In the case of `CC(C=O)c1ccccc1` (stereo not given), the molecule was classed as inactive.

With `CCCCNC(=S)NCCCC`, the molecule was classed as inactive.

Take `CCc1cccc(CC)c1`: the call was inactive.

For the molecule `C=C[Si](OCCOC)(OCCOC)OCCOC`, the molecule was called inactive.

Consider `CCCCOCCOCCOC(C)=O`, for which the call was inactive.

In general, AC50 refers to the concentration at which the activity in the assay is half-maximal. On to `O=C(Cl)c1c(Cl)c(Cl)c(C(=O)Cl)c(Cl)c1Cl`, for which the AC50 was 0.74 µM (active).

Consider `CC(=O)CCC=C(C)C`, for which the molecule was called inactive.

Consider `C=C(C)C(=O)OCC(O)COc1ccc(C(C)(C)c2ccc(OCC(O)COC(=O)C(=C)C)cc2)cc1` (stereo not given), for which the outcome was inactive.

For the molecule `CC(C)(C)C1CCC(=O)CC1`, the molecule was called inactive.

Regarding `CCN(CC)c1cccc(C)c1`, the result was inactive.

For `COC(Cc1ccccc1)OC`, the call was inactive.

As for `C=C(C)C1CC=C(C)CC1` (stereo not given), the outcome was inactive.

Take `CCC(C)N` (stereo not given): the call was inactive.

Take `CC/C=C\C/C=C\C/C=C\CCCCCCCC(=O)OC`: the AC50 is 100 µM (active).

As to `O=C(O)C1CCC(C(=O)O)CC1` (stereo not given), the molecule was called inactive.

With `CC(C)c1cc(C(C)C)cc(C(C)C)c1`, the molecule was called inactive.

With `C=CC(=O)OCCCCCCOC(=O)C=C`, the call was inactive.

For `CCCCOCCOC(=O)COc1ccc(Cl)cc1Cl`, the call was inactive.

For the molecule `CC1=CP(=O)(c2ccccc2)CC1` (stereo not given), the outcome was inactive.

On to `C=C(C)C(=O)OCCOC(=O)C(=C)C`, for which the molecule was called inactive.

Take `CCCCCCCCC(CO)CCCCCC` (stereo not given): the outcome was inactive.

For `CCCC=C(C=O)CC`, the molecule was classed as inactive.

Turning to `CCCCNS(=O)(=O)c1ccc(C)cc1`, the result was inactive.

For the molecule `COC(=O)c1ccccc1C`, the molecule was called inactive.

As to `C1CNCCN1`, the outcome was inactive.

On to `COC(OC)(C(=O)c1ccccc1)c1ccccc1`, for which the concentration at half-maximal activity (AC50) was 138 µM (active).

For the molecule `CN(C)Cc1cc(CN(C)C)c(O)c(CN(C)C)c1`, the call was inactive.

With `Nc1cccc(N)n1`, the molecule was classed as inactive.

With `CC1(C)CCC[C@]2(C)[C@H]3CC(=O)O[C@]3(C)CC[C@@H]12`, the outcome was inactive.

`CC12CCC(CC1)C(C)(C)O2`: the outcome was inactive.

For `O=C(Oc1ccccc1)c1ccccc1O`, the outcome was inactive.

Take `CCCCCC[C@@H](O)C/C=C\CCCCCCCC(=O)OCC(O)CO` (stereo not given in full): the molecule was classed as inactive.

For the molecule `Cc1cc(=O)[nH]c(=O)[nH]1`, the call was inactive.

Consider `CCN1CN(CC)CN(CC)C1`, for which the outcome was inactive.

With `COc1cc(C)ccc1O`, the molecule was classed as inactive.

`CCCCOC(=O)C(C)CC` (stereo not given): the molecule was classed as inactive.

Source of the values: PubChem BioAssay (EPA / NIEHS).
